Results on 13 compounds are retold here after PubChem BioAssay (NCATS).

Several values for one entry are separate records, joined by “and”; a condition that tells them apart may be missing. Equal values may be shown once. Results filed as inconclusive are left out. A structure can be active in one record and inactive in another. Activity calls are given as the source filed them. Calls follow the shape of the dose curve; as a rule, active = well fitted curve in the direction sought with a large enough effect; inconclusive = small, poorly fitted or top-dose-only effect, or another doubt; inactive = no such curve, though single readings can be large; an effect the other way counts as inactive or inconclusive.

A short description of assay [1]: Viability qHTS for spleen associated tyrosine kinase inhibitor (SYKi) naive MV4-11 cells (AID 1963823). Also: nearly all actives have a fitted effect of over 40% in size. Particulars: MV4-11 AML viability, CellTiter-Glo luminescence, 72 h; series mostly up to 45 µM. In a few lines: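 SYK inhibitor-naive MV4-11 cells, 500 per well, exposed to compounds for 72 hr at 37 C, 5% CO2. Viability read as CellTiter-Glo luminescence after 10 min at room temperature.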
On the technique in general: qHTS replaces the single test concentration by a dilution series.

A short description of assay [2]: Viability qHTS for spleen associated tyrosine kinase inhibitor (SYKi) drug resistant MV4-11 cells (AID 1963824). Also: nearly all actives have a fitted effect of over 35% in size. Particulars: SYKi-resistant MV4-11 viability, CellTiter-Glo, 72 h; series mostly up to 45 µM. In a few lines:
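SYK inhibitor-resistant MV4-11 AML cells, 500 per well, added to predispensed compounds and incubated 72 hr at 37 C, 5% CO2. Viability measured by CellTiter-Glo luminescence after 10 min at room temperature.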

Assay [3] can be described thus: Quantitative highthroughput screen to assess conditional lethalithy of NOMO1 cells grown in RPMI1640 with untreated serum (RPMI+s) (AID 1963876). Also: nearly all actives have a fitted effect of over 35% in size.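 As to Viability: 100% = DMSO wells and 0% = empty wells without cells.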 Particulars: NOMO1 AML cells in RPMI+serum, CellTiter-Glo viability, 48 h; series mostly up to 45.8 µM. In a few lines: (§1)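 Each medium arm—HPLM with 10% dialyzed FBS, or RPMI1640 with 5 mM glucose and 10% untreated or dialyzed FBS—was screened against an 11-point, 3-fold compound titration for 48 h at 37 °C, with CellTiter-Glo luminescence as endpoint.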
Background: ATP-based viability assays read luminescence as a measure of living cells.

Assay [4] can be described thus: Quantitative highthroughput screen to assess conditional lethalithy of NOMO1 cells grown in RPMI1640 with dialyzed fetal bovine serum (RPMI+ds) (AID 1963877). Also: nearly all actives have a fitted effect of over 30% in size.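 As to Viability: 100% = DMSO control wells and 0% = empty wells.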 Particulars: NOMO1 in RPMI+dialyzed FBS viability, ATP luminescence, 48 h; series mostly up to 45.8 µM. In a few lines:
as §1

A short description of assay [5]: Quantitative highthroughput screen to assess conditional lethalithy of NOMO1 cells grown in Human Plasma-Like Medium with dialyzed fetal bovine serum (HPLM+ds) (AID 1963878). Also: nearly all actives have a fitted effect of over 35% in size.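 As to Viability: 100% = DMSO wells and 0% = empty wells on each plate.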 Particulars: NOMO1 AML cells in HPLM+ds, CellTiter-Glo viability, 48 h; series mostly up to 45.8 µM. In a few lines: as §1
Assay [6] is described as follows: Quantitative highthroughput screen to assess conditional lethalithy of P12 Ichikawa cells grown in Human Plasma-Like Medium with dialyzed fetal bovine serum (HPLM+ds) (AID 1963879). Also: nearly all actives have a fitted effect of over 35% in size. Particulars: ATP luminescence, 48 h; Potency: viability; series mostly up to 45.8 µM. In a few lines: as §1
Assay [7] is described as follows: Quantitative highthroughput screen to assess conditional lethalithy of P12 Ichikawa cells grown in RPMI1640 with dialyzed fetal bovine serum (RPMI+ds) (AID 1963880). Also: nearly all actives have a fitted effect of over 35% in size.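 As to Viability: 100% = DMSO wells and 0% = empty wells on each plate.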 Particulars: ATP luminescence, 48 h; Potency: P12-Ichikawa viability; series mostly up to 45.8 µM. In a few lines:
as §1

The nature of assay [8]: Quantitative highthroughput screen to assess conditional lethalithy of P12 Ichikawa cells grown in RPMI1640 with untreated serum (RPMI+s) (AID 1963881). Also: nearly all actives have a fitted effect of over 35% in size.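 As to Viability: 100% = DMSO wells and 0% = empty wells without cells.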 Particulars: ATP luminescence, 48 h; Potency: viability; series mostly up to 45.8 µM. In a few lines: as §1
A short description of assay [9]: Quantitative highthroughput screen to assess conditional lethalithy of SEM cells grown in Human Plasma-Like Medium with dialyzed fetal bovine serum (HPLM+ds) (AID 1963882). Also: nearly all actives have a fitted effect of over 35% in size. Particulars: SEM B-ALL cells in HPLM+ds, CellTiter-Glo viability, 48 h; series mostly up to 45.8 µM. In a few lines:
as §1

Assay [10] is described as follows: Quantitative highthroughput screen to assess conditional lethalithy of SEM cells grown in RPMI1640 with unreated serum (RPMI+s) (AID 1963883). Also: nearly all actives have a fitted effect of over 35% in size.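 As to Viability: 100% = DMSO wells and 0% = empty wells without cells.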 Particulars: SEM B-ALL cells, CellTiter-Glo viability, 48 h; series mostly up to 45.8 µM. In a few lines: as §1
Assay [11] can be described thus: Quantitative highthroughput screen to assess conditional lethalithy of SEM cells grown in RPMI1640 with dialyzed fetal bovine serum (RPMI+ds) (AID 1963884). Also: nearly all actives have a fitted effect of over 35% in size.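 As to Viability: 100% = DMSO control wells and 0% = empty wells without cells.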 Particulars: SEM B-ALL cells, RPMI+dialyzed FBS, CellTiter-Glo viability, 48 h; series mostly up to 45.8 µM. In a few lines:
as §1

The nature of assay [12]: Cellular viability qHTS for adrenocortical cancer (ACC) cell line SW-13 (AID 1963989). Also: nearly all actives have a fitted effect of over 65% in size.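 As to activity (max response): cells grown in serum-free medium with ITS supplement; % is scaled to controls: 0 for no effect and ±100 for the full control effect.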 Particulars: SW-13 ACC cells viability, CellTiter-Glo, 48 h; activity (max response): stronger effect = lower value. In a few lines: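 Here, serum-free SW-13 cultures were dosed up to 46 uM. Following 48 h, ATP-dependent luminescence (CellTiter-Glo) reported viable cells, and logistic modeling produced IC50 values.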

Assay [13] is described as follows: Cellular viability qHTS for adrenocortical cancer (ACC) cell line NCI-H295R (AID 1963990). Also: nearly all actives have a fitted effect of over 60% in size. Particulars: CellTiter-Glo ATP luminescence, 48 h; series mostly up to 46.1 µM. In a few lines:
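Viability of NCI-H295R after 48 h of treatment (final up to 46 uM) measured through cellular ATP luminescence.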
Potency is read from the fitted curve at half-maximal effect.

With `C[C@](N)(Cc1ccc(O)c(O)c1)C(=O)O`, the Potency entry in [1], in assay [3], in [4], in assay [5], in assay [6] and in assay [7] was “inactive” in each case. Moreover, the Potency result in [8] and in assay [13] was “inactive” in each case. Also, the Potency entry in assay [2] was “inactive and 16.6 µM (active)”; in [9], 26400 nM (active); in assay [10], 23500 nM (active); in assay [11], 23500 nM (active). Also, in [12], the activity (max response) is 12% (inactive) and -6.33% (inactive).
Take `CN(C)Cc1c(C(=O)NCCOc2ccc(C(=O)NO)cc2)oc2ccccc12`: the Potency in assay [1] is 326 nM (active) and 296 nM (active); in [2], 259 nM (active) and 235 nM (active); in assay [3], 4180 nM (active); in assay [4], 4180 nM (active); in assay [5], 4180 nM (active); in assay [6], 2350 nM (active). Besides, the Potency in assay [7] was 2960 nM (active); in assay [8] it was 2090 nM (active); in [9], 1180 nM (active); in assay [10], 1320 nM (active); in [11] it was 1480 nM (active); in assay [12], 1260 nM (active). Besides, the Potency in assay [13] was 794 nM (active).
Regarding `CC[C@@]1(O)C(=O)OCc2c1cc1n(c2=O)Cc2cc3c(CN(C)C)c(O)ccc3nc2-1`, the Potency was 59.6 nM (active) and 58 nM (active) in assay [1]; 33.2 nM (active) in assay [2]; 526 nM (active) in [3]; 526 nM (active) in assay [4]; 332 nM (active) in assay [5]; 105 nM (active) in assay [6]. For the same compound, the Potency was 74.3 nM (active) in [7]; 74.3 nM (active) in [8]; 166 nM (active) in assay [9]; 93.5 nM (active) in assay [10]; 105 nM (active) in [11]; 562 nM (active) in [12].
Turning to `O=C1CCc2ccc(OCCCCN3CCN(c4cccc(Cl)c4Cl)CC3)cc2N1`, the Potency in [1] is 10.5 µM (active); in [2], 9340 nM (active). Also, the Potency result in assay [3], in [4], in [5], in assay [6], in assay [7] and in assay [8] was “inactive” in each case. For the same compound, the Potency result in assay [9] and in assay [10] was “inactive” each time.
As to `COc1cc2ncnc(Nc3cccc(Br)c3)c2cc1OC`, the Potency in assay [1] is 4.68 µM (active); in [2] it was 6.51 µM (active) and 5.25 µM (active). For the same compound, the Potency result in [3], in [4], in assay [5], in [6], in [7] and in [8] was “inactive” in each case. The Potency entry in assay [9] and in assay [10] was “inactive” each time.
Consider `Cc1onc(-c2ccccc2Cl)c1C(=O)N[C@@H]1C(=O)N2[C@@H]1SC(C)(C)[C@@H]2C(=O)O`, for which the Potency entry in assay [1], in assay [2], in [3], in [4], in [5] and in assay [6] was “inactive” in each case. The Potency result in assay [7], in assay [8], in assay [9], in assay [10], in assay [11] and in assay [13] was “inactive” each time. For the same compound, in assay [12], the activity (max response) was 0.896% (inactive).
For `COc1cc([C@@H]2c3cc4c(cc3[C@@H](O[C@@H]3O[C@@H]5CO[C@@H](C)O[C@@H]5[C@H](O)[C@@H]3O)[C@H]3COC(=O)[C@H]23)OCO4)cc(OC)c1O`, the Potency in assay [1] is 0.59 µM (active); in [2], 525 nM (active); in [3], 2090 nM (active); in assay [4], 2350 nM (active); in assay [5] it was 1870 nM (active); in assay [6] it was 935 nM (active). The Potency was 833 nM (active) in [7]; 662 nM (active) in assay [8]; 526 nM (active) in [9]; 132 nM (active) in assay [10]; 166 nM (active) in [11]; 11200 nM (active) in [12]. Further, in assay [13], the Potency is 20000 nM (active).
For the compound `CC(C)c1ccc2c(c1)c(SC(C)(C)C)c(CC(C)(C)C(=O)O)n2Cc1ccc(Cl)cc1`, the Potency in assay [1] was 16.6 µM (active); in [2], 10500 nM (active). The Potency result in assay [3], in [4], in [5], in assay [6], in [7] and in assay [8] was “inactive” in each case. The Potency result in [9], in [10], in assay [11] and in assay [13] was “inactive” throughout. Also, the activity (max response) in assay [12] was 11.6% (inactive).
As for `CC(=O)Nc1ccc([C@H](C)C(=O)Nc2ncc(C(C)C)s2)cc1`, the Potency was 1.66 µM (active) in [1]; 4610 nM (active) in assay [2]; 4690 nM (active) in assay [3]; 8330 nM (active) in assay [4]; 7430 nM (active) in [5]; 11800 nM (active) in assay [6]. Besides, the Potency in [7] was 10500 nM (active); in [8], 11800 nM (active); in [9], 6620 nM (active); in assay [10], 7430 nM (active); in assay [11], 7430 nM (active); in [12], 1260 nM (active). In addition, the Potency in [13] is 3550 nM (active).
In the case of `Nc1ncnc2ccccc12`, the Potency entry in assay [1], in [2], in [3], in assay [4], in [5] and in assay [6] was “inactive” in each case. Besides, the Potency entry in assay [7], in [8], in [9], in assay [10], in [11] and in [13] was “inactive” each time. In addition, the activity (max response) in assay [12] was 12% (inactive).
With `C=C1C(=O)OC(CCCCCCCC)C1C(=O)O` (configuration not stated), the Potency result in assay [1], in assay [2], in [3], in assay [4], in [5] and in [6] was “inactive” each time. For the same compound, the Potency result in [7], in [8], in [9], in assay [10], in assay [11] and in assay [13] was “inactive” each time. Further, the activity (max response) in assay [12] is -7.15% (inactive).
With `Oc1ccc(C2=Cc3ccc(O)cc3OC2)cc1`, the Potency in assay [1] was 0.417 µM (active); in assay [2], 366 nM (active); in assay [3], 9350 nM (active); in assay [4], 11800 nM (active); in assay [5], 9350 nM (active); in assay [6] it was 2960 nM (active). Moreover, the Potency is 2640 nM (active) in [7]; 2960 nM (active) in assay [8]; 2960 nM (active) in [9]; 3320 nM (active) in assay [10]; 3720 nM (active) in assay [11]; 7080 nM (active) in assay [12]. The Potency in [13] was 11200 nM (active).
Turning to `COC(=O)Nc1ccc(-c2nc(N3CCOCC3)c3cnn(C4CCN(Cc5cccnc5)CC4)c3n2)cc1`, the Potency was 0.517 µM (active) in assay [1]; 580 nM (active) in assay [2]; 4690 nM (active) in assay [3]; 1870 nM (active) in assay [4]; 1050 nM (active) in assay [5]; 5900 nM (active) in assay [6]. For the same compound, the Potency in assay [7] was 1480 nM (active); in assay [8] it was 469 nM (active); in assay [9], 662 nM (active); in [10] it was 296 nM (active); in assay [11], 372 nM (active); in assay [12], 12600 nM (active). Also, the Potency in assay [13] was 5010 nM (active).
